High-throughput results from PubChem BioAssay.
Hits are enriched below; roughly 5.3% of the tested compounds scored in any of these assays.
Tau ThT inhib: tau fibrillization inhibition (ThT binding). P10636. recombinant tau K18 P301L, heparin-induced fibrillization, ThT fluorescence. Potency, µM (top dose mostly 57.4 µM), most hits filed as inhibitors. 2.1% of 270,000 active; note: nearly all actives have a fitted effect of over 55% in size
Target sequence (P10636 561-689 P618L limits assumed): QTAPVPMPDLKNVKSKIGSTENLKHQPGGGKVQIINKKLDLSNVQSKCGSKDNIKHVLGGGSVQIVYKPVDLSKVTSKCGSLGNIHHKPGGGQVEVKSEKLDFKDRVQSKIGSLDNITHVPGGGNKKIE
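Heparin-induced fibrillization of the P301L-mutant K18 repeat-domain fragment of human tau was followed by ThT binding in quantitative high-throughput format.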
Sfp inh: Sfp phosphopantetheinyl transferase inhibition | Q9F4F7 | Biochemical Sfp PPTase activity, qHTS | Potency, µM, most hits filed as inhibitors | 3.5% of 310,000 active | AID 1490;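 note: the enzyme is Sfp with the accession as filed and its product quenches rhodamine fluorescence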
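Reaction rates are the 30-min fluorescence difference (ex 525, em 598 nm) in wells containing 15 nM Sfp, 5 uM rhodamine-CoA and 12.5 uM BHQ-2-YbbR at pH 7.6 with 10 mM MgCl2.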
FBPA coupling cs: coupling enzyme interference in Giardia aldolase counter-screen | coupling enzyme system counterscreen, AmpLite Red fluorescence | activity change, negative = inhibition, % at 58.2 µM, hits read low | 0.67% of 290,000 active | AID 2472; in the data active = activity change below about -30%
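Final compound at 57.5 uM, incubated 10 min at RT with coupling enzyme reagent (glyceraldehyde-3-phosphate), then 20 min with substrate and AmpLite Red detection. Fluorescence read at 525/598 nm; tests interference with the coupling assay, not aldolase inhibition.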
Tau fluor counter: counter-screen for tau fibril formation inhibitors. tau K18 P301L (four-repeat tau fragment) Alexa594 fluorescence, heparin fibrillization. Potency, µM (highest dose often 57.7 µM). 0.93% of 280,000 active. AID 1463; note: nearly all actives have a fitted effect of over 55% in size
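Human K18 P301L tau (15 uM unlabeled plus 0.24 uM Alexa 594-labeled, final) in 100 mM sodium acetate pH 7 was mixed with compound and 20 uM heparin and incubated 6 hr at 37 C.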
JMJD2E inh: blocks human JMJD2E demethylase activity | 1.6% of 230,000 active | AID 2147 | JMJD2E catalytic domain, FDH-coupled NADH fluorescence (FDH is formaldehyde dehydrogenase) | B2RXH2 | Potency, µM (highest dose often 57.1 µM), most hits filed as inhibitors; active = well fitted inhibition curve with a large enough effect, not every such curve was filed as active; inconclusive = small, poorly fitted or top-dose-only effect, or another doubt; inactive = no such curve, though single readings can be large or run the other way; note: nearly all actives have a fitted effect of over 50% in size
Target sequence (B2RXH2 1-337 limits assumed): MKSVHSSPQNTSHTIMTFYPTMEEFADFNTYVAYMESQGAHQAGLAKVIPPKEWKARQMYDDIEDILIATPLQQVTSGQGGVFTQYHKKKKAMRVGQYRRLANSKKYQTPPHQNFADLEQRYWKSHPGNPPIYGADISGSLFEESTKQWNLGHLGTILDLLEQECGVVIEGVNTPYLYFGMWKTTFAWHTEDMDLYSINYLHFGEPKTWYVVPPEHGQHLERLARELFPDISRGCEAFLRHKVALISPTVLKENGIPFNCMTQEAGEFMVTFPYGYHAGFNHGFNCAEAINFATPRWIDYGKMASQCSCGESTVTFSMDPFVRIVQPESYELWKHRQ
Tau fibril FP: blocks human tau fibril formation measured by polarization | K18 P301L tau heparin fibrillization, Alexa594 FP, 6 h | Potency, µM (highest dose often 57.7 µM), actives largely listed as inhibitors | 0.39% of 280,000 active | AID 1468; note: nearly all actives have a fitted effect of over 55% in size
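Human tau K18 […] P301L fragment, 15 uM unlabeled plus 0.24 uM Alexa 594-labeled tau (final), with compound and 20 uM heparin in 100 mM sodium acetate pH 7; 6 hr at 37 C, then Alexa 594 FP read.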
A number is an active result; i = inactive; ? = inconclusive; nt = not tested or not shown; ! = a repeat was not active; [ ] = another dose, or the depositor's remark. Unless noted, calls come from the whole dose curve; as a rule, active = well fitted curve in the direction sought with a large enough effect; inconclusive = small, poorly fitted or top-dose-only effect, or another doubt; inactive = no such curve, though single readings can be large; an effect the other way counts as inactive or inconclusive.

SMILES | Tau ThT inhib | Sfp inh | FBPA coupling cs | Tau fluor counter | JMJD2E inh | Tau fibril FP
COc1cccc(NC(=O)C2CC(=O)N(c3ccc(Br)cc3)C2)c1 (stereo unspecified) | i | nt | nt | i | nt | i
O=C(Cn1cc(SCc2ccc(F)cc2)c2ccccc21)N1CCCC1 | ? | nt | nt | i | nt | i
O=C(NC1CC1)c1ccc2c(Cl)c3c(nc2c1)CCCC3 | ? | i | i | i | i | i
COc1ccc2nc(N3CCC(C)CC3)c(C#N)cc2c1 | 35µM | 40µM | i | ? | ? | ?
COc1cc(NC(=O)C2CCCN(S(=O)(=O)c3ccc4c(c3)oc(=O)n4C)C2)c(C(=O)O)cc1OC (stereo unspecified) | i | nt | nt | i | nt | i
O=C1CCN(CCc2ccccc2)CCN1C(CSc1ccc(Br)cc1)Cc1ccccc1 (stereo unspecified) | nt | i | i | nt | nt | nt
O=c1cc(-c2ccccc2O)oc2c(O)c(O)ccc12 | 11µM | 4µM | -56 | ? | 11µM | 13µM
O=C(CSc1n[nH]c(-c2ccc(F)cc2)n1)NCc1ccccc1Cl | i | nt | nt | i | nt | i
CCC1(c2ccccc2)NC(=S)N(c2ccc(C)cc2)N1 (stereo unspecified) | ? | 50µM | i | i | ? | i
CN(C)c1ccc(CN2CCC(C(N)=O)CC2)cc1 | i | i | i | i | 28.2µM | i
COc1ccc(CNC(=O)c2cc3cccc4c3n2CC(C)S4)cc1OC (stereo unspecified) | i | nt | nt | ? | nt | i
O=C(Nc1ccc(Cl)cc1)[C@@H]1[C@@H]2C(=O)N(c3ccc(Cl)cc3Cl)C(=O)[C@@H]2[C@H]2C=CC=NN21 | ? | i | i | i | i | i
COc1ccc(NC(=O)c2oc3ccccc3c2NC(=O)Cc2ccc(F)cc2)c(OC)c1 | i | nt | nt | i | nt | i
CCOC(=O)c1cccc(NS(=O)(=O)c2c(C)nc3sc(C)cn3c2=O)c1 | i | nt | nt | i | nt | i
O=C(Nc1cccc(S(=O)(=O)NC2=NCCCCC2)c1)c1cc(-c2ccncc2)nc2ccccc12 | i | i | i | ? | i | i
O=C(Nc1cccc(-c2cnc3ccccc3n2)c1)c1ccccc1 | i | i | i | i | i | i
COc1ccc2cc(C#N)c(N3CCOCC3)nc2c1 | nt | i | i | nt | nt | nt
COC(=O)c1scc(C)c1NC(=O)/C=C/C(=O)O | ? | 13µM | i | i | i | i
CCOc1ccc(N2C(=O)/C(=C/c3ccco3)N(C)C2=S)cc1 | ? | 39.8µM | i | i | i | i
Cc1cccc(NC(=O)CCC(=O)N/N=C/c2cc([N+](=O)[O-])ccc2O)c1 | ? | i | i | i | 10µM | i
COc1ccc(NCCNc2ccc(OC)cc2)cc1 | ? | i | -35 | i | i | i
O=C(/C=C/c1cccnc1)/C=C/c1cccnc1 | 4.47µM | 14.1µM | i | i | ? | ?
NC(CSS(=O)(=O)O)=NCCC12CC3CC(CC(O)(C3)C1)C2 | 3.5µM | 50µM | i | i | i | ?
COc1ccc2[nH]c3c(C)c4ccncc4c(C)c3c2c1 | 3.5µM | 16µM | i | ? | 8.9µM | i
O=C(c1cnc2n(c1=O)CCS2)N1CCc2ccccc21 | i | i | i | i | i | i
SMILES | Tau ThT inhib | Sfp inh | FBPA coupling cs | Tau fluor counter | JMJD2E inh | Tau fibril FP
O=C(O)c1ccc2c(c1)S(=O)(=O)c1ccccc1C2=O | nt | i | i | nt | nt | nt
NN/C(=C\[N+](=O)[O-])Nc1ccc(Cl)cc1 | 16µM | i | i | ? | i | i
Cc1cc(NC(=O)CCN2C(=O)/C(=C\c3ccccc3Cl)SC2=S)no1 | i | 50.1µM | i | i | i | i
Cc1ccc(C(=O)C2=C(O)C(=O)N(CCCN3CCOCC3)C23C(=O)N(C)c2ccccc23)o1 (stereo unspecified) | i | i | i | i | i | i
N#Cc1ccc2c(c1)C[C@]1(CCCCN3C(=O)c4ccccc4C3=O)Oc3c(c(=O)oc4ccccc34)C2O1 | nt | i | i | nt | nt | nt
CC1=C(C)C(=O)C(N2CCOCC2)=CC1=O | ? | i | -60.3 | i | i | i
N#C/C(=C\c1c(Oc2ccc(Br)cc2)nc2ccccn2c1=O)c1nc2ccccc2s1 | ? | nt | nt | i | nt | ?
CCOc1ccccc1NC(=O)c1c(C)cc(C)nc1SCC(=O)c1cccc(OC)c1 | i | nt | nt | i | nt | i
CCOC(=O)C1=C(CSc2nc(C)ccc2C#N)OC(N)=C(C#N)C1c1cccc(OC)c1OC (stereo unspecified) | i | 14µM | i | i | ? | i
CCCCN(CCCC)C(=O)c1cc(Cl)ccc1[N+](=O)[O-] | i | i | i | i | i | i
COc1c(C2=CC(=O)N(C)C2=O)c2c(n1C)C(=O)c1ccccc1C2=O | 14.1µM | 25.1µM | -34.6 | 17.8µM[quencher] | i | i
CCN(CC)c1cc(C)c2cc(NC(=O)c3ccc(F)cc3Cl)ccc2n1 | ? | nt | nt | ? | nt | i
O=c1c(-c2cc(F)cc(F)c2)nc2cncnc2n1Cc1ccc(F)cc1 | nt | i | i | nt | nt | nt
CN(C)c1nc(-c2ccc3c(c2)OCO3)nc2ccccc12 | nt | i | i | nt | nt | nt
COCCN(C(=S)Nc1ccc(OC)cc1)C1CCN(C(C)C)CC1 | i | i | i | i | i | i
O=C(N/N=C/c1cccc([N+](=O)[O-])c1O)c1cccs1 | 5µM | i | i | i | 4µM | i
C=CCN1C(=O)/C(=C/c2ccc(-c3ccc(F)cc3)o2)SC1=S | nt | 56.2µM | i | nt | nt | nt
COc1ccc(S(=O)(=O)N(Cc2nc(-c3ccc(C)cc3)no2)C2CCCCC2)cc1 | i | nt | nt | i | nt | i
CCn1c(=O)c2sccc2n2c(CCCC(=O)N3CCN(c4ccc(OC)cc4)CC3)nnc12 | i | nt | nt | i | nt | i
Cc1cc(C)c2cc(C(O)c3nnnn3Cc3ccccc3)c(=O)[nH]c2c1 (stereo unspecified) | i | i | i | i | ? | i
CC(=O)Nc1ccc(OCC(O)CNC2CCCC2)cc1 (stereo unspecified) | ? | i | -37.9 | i | i | i
O=C(Oc1c(Cl)cc(Cl)c2cccnc12)c1cccc([N+](=O)[O-])c1 | i | i | i | i | 14µM | i
COc1ccccc1N1CCN(/N=C/C=C\c2ccco2)CC1 | ? | 79.4µM | i | i | i | i
O=C(Nc1ccc(O)c2c(=O)cc(-c3ccccc3Cl)oc12)c1ccc(Cl)c(Cl)c1 | i | 79µM! | i | i | i | i
CC(C)(C)c1cc(=O)n(-c2ccccc2)[nH]1 | 40µM | ? | i | i | i | ?
NSc1nc(N)c2nc(-c3ccccc3)c(-c3ccccc3)nc2n1 | 16µM | i | i | i | ? | ?
Cc1cccc(Cn2cc(S(=O)(=O)c3ccccc3)c(=O)c3cc(F)c(N4CCOCC4)cc32)c1 | i | nt | nt | i | nt | i
CCCCCCCC(=O)NNC(=O)Cc1ccccc1 | i | i | i | i | i | i
